The whole screen tested about 69,000 compounds, of which about 8,600 (12%) showed an effect of 50% or more. For the sample, strong results were picked, then their nearest neighbours and some compounds at random.

In the experiment the test system is Plasmodium berghei. The experiment is described as follows: Screen against P. berghei liver stage (PbLuc), transformed with Luciferase, at 10uM. The class given is functional, HepG2. The note with it: tested at 10 uM.
Take `Cn1ncc2c(NCCn3cccc3)nc(C3CCCC3)nc21`: the INHIBITION came to 29.4%.

On to `COc1ccc(OCc2cc(C(=O)N3C[C@@H](C)O[C@@H](C)C3)n[nH]2)c(Cl)c1`, for which the INHIBITION is given as 44.2%.

Consider `CN1CCCC[C@@H]2[C@H]1[C@@H](c1ccccc1)CCN2C(=O)c1cnccn1`, for which the INHIBITION was 46.1%.

Turning to `COCCNC(=O)c1cc(OC)c2ccoc2c1`, the INHIBITION was found to be 27.7%.

In the case of `O=C(C[C@@H]1COC[C@H]2CN(C(=O)c3cccnc3)C[C@@H]12)N1CCCC1`, the INHIBITION is recorded as -19.5%.

Consider `Cc1nc(N2CCN(C)CC2)ncc1C(=O)N1C[C@@H](C)[C@@](C)(O)C1`, for which the INHIBITION is given as 34.9%.

Take `CCN(Cc1ccncc1)C(=O)CCn1c(C)cc2ccccc21`: the INHIBITION worked out at 14.9%.

For the compound `O=C(NCc1nn(-c2ccccc2)c2c1CCC2)N1CCCC(O)C1` (stereo unspecified), the INHIBITION turned out to be -49.4%.

On to `Cc1nc2c(NCC(C)N(C)c3ccccc3)ncnc2o1` (stereo unspecified), for which the INHIBITION turned out to be 67.7%.

Take `Cc1nc(C(=O)N2CCCC(c3cc(C(F)(F)F)[nH]n3)C2)c[nH]1` (stereo unspecified): the INHIBITION turned out to be 33.8%.

`CCc1nnc(Nc2cccc(C3CCN(S(=O)(=O)N(C)C)CC3)n2)s1`: the INHIBITION was 53.2%.

With `CC(=O)N1C[C@@H](F)[C@@H](OCc2nc3ccccc3o2)C1`, the INHIBITION was -15.6%.

Regarding `Cc1ccc2c(n1)N(CC1CC1)CCN(Cc1cnn(C)c1)C2`, the INHIBITION is given as 55.4%.

As for `CN(C)C(=O)c1cccc(NC(=O)c2cnn(C)c2)c1`, the INHIBITION is recorded as 52.4%.

Turning to `CN1C(=O)c2cccc(NC(=O)c3ccc4c(c3)OCCO4)c2C1=O`, the INHIBITION was 8.46%.

Turning to `CC(=O)N1CCCC1c1nnc2n1CCCCC2` (stereo unspecified), the INHIBITION was -2.37%.

Take `Cc1ccc(CN2CCC(O)(Cn3nc(-c4cccs4)oc3=O)CC2)o1`: the INHIBITION stood at 14.6%.

On to `COCCN1CCN(Cc2ccc(OCc3nccn3C)cc2)CC1`, for which the INHIBITION is -3.7%.

With `CCN1CCc2[nH]cnc2C12CCN(Cc1ccc3nsnc3c1)CC2`, the INHIBITION is 23.6%.

Take `CC(C)c1nc(C2CCCN2CCCc2nc3ccccc3o2)no1` (stereo unspecified): the INHIBITION is reported as 26.3%.

For the compound `Cc1cc(C2CCCN(S(=O)(=O)c3cn(C)cn3)C2)ccn1` (stereo unspecified), the INHIBITION is given as 12.8%.

With `CC(C)c1cc(NCC(O)c2ccncc2)n2nccc2n1` (stereo unspecified), the INHIBITION is listed as 0.897%.

Take `CNC(=O)Cc1ccc(-n2ccnc2-c2cccc(C(=O)O)c2)cc1`: the INHIBITION is recorded as 15.6%.

With `CN(Cc1ccco1)[C@@H]1CN(Cc2ccc(F)cc2)C[C@@H]2CCCO[C@@H]21`, the INHIBITION is listed as 31.8%.

For `O=C(NC1CCCC1)N1CCCCC1c1nc(C2CC2)no1` (stereo unspecified), the INHIBITION is 38.6%.

Turning to `COc1ccnc(N2CCN(C(=O)c3ccn(C)c(=O)c3)CC2)n1`, the INHIBITION stood at -21.8%.

For `CC(C)CN1CCc2[nH]cnc2C12CCN(C(=O)c1ccc[nH]1)CC2`, the INHIBITION is listed as 33.4%.

In the case of `Cc1nn(-c2ccccc2)c2nc(C(C)(C)CN3CCN(C)CC3)[nH]c12`, the INHIBITION is reported as 8.08%.

Regarding `Fc1ccccc1CN1CCC(c2noc(-c3ccccn3)n2)CC1`, the INHIBITION came out at -23.4%.

For `COc1ccnc(CNc2cc(C3CC3)ncn2)c1`, the INHIBITION is given as -47.2%.

For the compound `Cc1cccc(C)c1NC(=O)c1cccc(N(C)S(C)(=O)=O)c1C`, the INHIBITION was determined as 16.1%.

In the case of `CCc1cc(N[C@H]2CCC[C@H]2CO)n2nc(C)c(C)c2n1`, the INHIBITION is on record as 16.3%.

Take `CN1CCN(C(=O)c2cnc3c(cnn3C3CCCC3)c2)CC1`: the INHIBITION is on record as 24.8%.

Consider `CC(C)n1ccnc1CN1C(=O)OC[C@@H]1c1ccccc1`, for which the INHIBITION worked out at 42.6%.

Turning to `CNC(=O)c1cccnc1N1CCC(OCc2ccccc2)CC1`, the INHIBITION was 6.11%.

`O=C(Cc1ccsc1)NCC1OCCc2cn(CC3CC3)nc21` (stereo unspecified): the INHIBITION is on record as -46.6%.

In the case of `COc1ccc(C(=O)N2C[C@@H]3CC[C@H]2CN(C)C3)cc1Cl`, the INHIBITION came out at 32.3%.

With `Cc1noc([C@H]2COC[C@H]3CN(C(=O)Cc4ccccc4F)C[C@H]32)n1`, the INHIBITION is on record as 12.7%.

As for `O=c1cc(CN2CCCC(CCc3c(F)cccc3F)C2)[nH]c(=O)[nH]1` (stereo unspecified), the INHIBITION amounted to 58.5%.

Consider `Cc1c[nH]c(C(=O)N2CCn3nc(C(=O)NC4CC4)cc3C2)n1`, for which the INHIBITION came to 53.7%.

As to `CCSCCC(=O)Nc1ncn(Cc2cccnc2)n1`, the INHIBITION came out at -11.1%.

Consider `CNC(=O)[C@@H]1[C@@H](c2ccccc2)CN2CCN(Cc3cccs3)C[C@H]12`, for which the INHIBITION turned out to be 41.1%.

Consider `CC(C)NC(=O)Nc1ccc(-c2nc3c([nH]2)CCNC3)cc1`, for which the INHIBITION is on record as -100%.

`CCn1cc(CN2CCCN(C(=O)c3cccn3C)CC2)cn1`: the INHIBITION amounted to 13.6%.

For the compound `O=C(NCc1cccnc1)NC1CCC2(CCC(=O)N2CC2CC2)CC1` (stereo unspecified), the INHIBITION was 40.3%.

In the case of `Cc1nn2c(N3CCCC(C#N)C3)cc(-c3ccccc3)nc2c1C` (stereo unspecified), the INHIBITION is 19.5%.

On to `Cc1ccnc(OCC(=O)N2CCC(C(N)=O)CC2)n1`, for which the INHIBITION amounted to 26.4%.

As for `Cc1cccc(CNC(=O)CC2CCN(S(C)(=O)=O)CC2)n1`, the INHIBITION is on record as -20.6%.

Consider `CCc1ncc(C(=O)N2CCn3c(CC)nnc3C2)s1`, for which the INHIBITION is 53.9%.

As for `COc1c(CNCC(O)c2ccccc2)c(C(C)C)nn1C` (stereo unspecified), the INHIBITION is 3.73%.

For the compound `CCOC(=O)c1sc(NC(=O)C(C)C)c(C#N)c1C`, the INHIBITION is on record as 38%.

Regarding `CNC(=O)c1nc(CC(=O)Nc2ccc3cc[nH]c3c2)no1`, the INHIBITION is reported as 30.5%.

As to `O=C1CC[C@H]2[C@H](CCN2c2ncc(F)cn2)N1c1ccccc1`, the INHIBITION came to 49.4%.

`CN(C)C(=O)c1cc2ncc(C(=O)NC3CC3)cc2n1C`: the INHIBITION is on record as 2.59%.

Consider `CCC1CN(C)c2ccccc2CN1C(=O)c1c[nH]c(=O)cc1C` (stereo unspecified), for which the INHIBITION is reported as 28.7%.

With `Cc1ccsc1CN(C)Cc1ncccc1C(=O)O`, the INHIBITION is 68.3%.

Turning to `CCN(CC)C(=O)C1CCC2(CCNCC2)O1` (stereo unspecified), the INHIBITION came out at 57.9%.

For `CCc1nccn1CCC(=O)N1CCCC1c1ccc(F)cc1` (stereo unspecified), the INHIBITION is on record as 29.4%.

With `O=C(c1ccco1)N1CCCC(c2cc(C(F)(F)F)n3ncnc3n2)C1` (stereo unspecified), the INHIBITION is 60.4%.

For the compound `CNCCCNc1nc(C2CCCC2)nc2c1cnn2C`, the INHIBITION was 37.1%.

In the case of `O=C(N1CCC(Oc2ccncc2)CC1)C1(c2ccc(F)cc2)CC1`, the INHIBITION came to 34.1%.

`COCCN1C2(CCN(CC3CC3)C2)c2ccccc2S1(=O)=O` (stereo unspecified): the INHIBITION came to -54.9%.

In the case of `Fc1ccc(CN2CCCC3(CCN(Cc4ncc[nH]4)C3)C2)cc1F` (stereo unspecified), the INHIBITION is on record as 26%.

For `CCc1cnc(CN(C)C2CCN(CCn3cc(C#N)cn3)C2)o1` (stereo unspecified), the INHIBITION is recorded as 52.5%.

Regarding `Cc1ccc(Cl)cc1NC(=O)C1CSc2ncc(C)c(=O)n2C1` (stereo unspecified), the INHIBITION was found to be -34.5%.

`Cn1ccnc1C(=O)N[C@@H]1CN(Cc2cccs2)[C@@H]2CCCO[C@@H]21`: the INHIBITION was 22.2%.

For the compound `Cc1nc(N(C)C)nc(-c2cccc(-c3ccn(CCCO)n3)c2)c1C`, the INHIBITION turned out to be 14.9%.

Consider `Cc1csc(CN2CCC[C@]3(C[C@@H](Oc4ccccn4)CO3)C2)n1`, for which the INHIBITION amounted to 64.4%.

In the case of `CCn1nc2c(cc1=O)CN(c1ncnc3ccsc13)CC2`, the INHIBITION worked out at 93.6%.

As to `CCCc1nc(C(C)(C)NC(=O)c2ccnn2C)no1`, the INHIBITION was 38.3%.

`Cc1ccc(Cn2cc(Br)c(NS(C)(=O)=O)n2)cc1`: the INHIBITION is on record as 19.575%.

Values taken from ChEMBL document CHEMBL4513216, “Probing the Open Global Health Chemical Diversity Library for Multistage-Active Starting Points for Next-Generation Antimalarials” (ACS Infect Dis, 2020).
